Data from PubChem BioAssay AID1159580 (chemical genetic matrix, 2015).
Where “and” joins values, the source holds several entries; their conditions need not be identical. Equal values may be shown once. Among all 5,500 compounds or so, about 2,000 (36%) were called active. Roughly 18% stayed inconclusive and do not appear here. This is one part of the list. Values without a mark were called inactive. No stated cut-off is given here; in the data, active means normalized growth mostly below about 0.91 (no sharp cut-off); inconclusive means no clear call, values can overlap the other calls; inactive means mostly above about 0.92.

Test: chemical genetic growth profiling, strain panel (AID 1159580);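 further: tested at 20 µM; growth read once vehicle control cultures reached saturation at 30 °C; 1 = growth at the plate median or of vehicle wells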
Details: S. cerevisiae deletion strains, growth OD
[1] = locus YDL101C, strain DUN1, stronger effect = lower value
[2] = locus YHR030C, strain SLT2, stronger effect = lower value
[3] = locus YHR079C, strain IRE1, stronger effect = lower value
[4] = locus YJL095W, strain BCK1, stronger effect = lower value
[5] = locus YJR066W, strain TOR1, stronger effect = lower value
[6] = locus YLR113W, strain HOG1, stronger effect = lower value
[7] = locus YNL183C, strain NPR1, stronger effect = lower value
[8] = locus YOR061W, strain CKA2, stronger effect = lower value
[9] = locus YOR231W, strain MKK1, stronger effect = lower value
[10] = locus YPL256C, strain CLN2, stronger effect = lower value

COc1cccc(C(=O)C(C#N)=C(SC)SC)c1
normalized growth (locus YAR019C, strain CDC15, stronger effect = lower value): 0.875 (active) | normalized growth (locus YBL105C, strain PKC1, stronger effect = lower value): 0.88 (active) | normalized growth (locus YBR135W, strain CKS1, stronger effect = lower value): 0.87 (active) | normalized growth (locus YBR136W, strain MEC1, stronger effect = lower value): 0.879 (active) | normalized growth (locus YBR160W, strain CDC28, stronger effect = lower value): 0.878 (active) | normalized growth (locus YDL017W, strain CDC7, stronger effect = lower value): 0.881 (active) | normalized growth (locus YDL028C, strain MPS1, stronger effect = lower value): 0.884 (active) | normalized growth [1]: 0.901 (active) | normalized growth (locus YDL108W, strain KIN28, stronger effect = lower value): 0.894 (active) | normalized growth (locus YDL132W, strain cdc53, stronger effect = lower value): 0.874 (active) | normalized growth (locus YDL214C, strain PRR2, stronger effect = lower value): 0.429 (active) | normalized growth (locus YDR052C, strain DBF4, stronger effect = lower value): 0.879 (active) | normalized growth (locus YDR054C, strain cdc34, stronger effect = lower value): 0.855 (active) | normalized growth (locus YDR226W, strain ADK1, stronger effect = lower value): 0.87 (active) | normalized growth (locus YDR477W, strain SNF1, stronger effect = lower value): 0.393 (active) | normalized growth (locus YER123W, strain YCK3, stronger effect = lower value): 0.256 (active) | normalized growth (locus YER133W, strain GLC7, stronger effect = lower value): 0.295 (active) | normalized growth (locus YFL009W, strain cdc4, stronger effect = lower value): 0.869 (active) | normalized growth (locus YFL029C, strain CAK1, stronger effect = lower value): 0.872 (active) | normalized growth (locus YFR003C, strain YPI1, stronger effect = lower value): 0.88 (active) | normalized growth (locus YFR019W, strain FAB1, stronger effect = lower value): 0.287 (active) | normalized growth (locus YFR028C, strain CDC14, stronger effect = lower value): 0.868 (active) | normalized growth (locus YGR040W, strain KSS1, stronger effect = lower value): 0.331 (active) | normalized growth (locus YGR052W, strain FMP48, stronger effect = lower value): 0.294 (active) | normalized growth (locus YGR092W, strain DBF2, stronger effect = lower value): 0.206 (active) | normalized growth [2]: 0.192 (active) | normalized growth [3]: 0.307 (active) | normalized growth (locus YHR082C, strain KSP1, stronger effect = lower value): 0.298 (active) | normalized growth (locus YHR205W, strain SCH9, stronger effect = lower value): 0.321 (active) | normalized growth (locus YIL147C, strain SLN1, stronger effect = lower value): 0.885 (active) | normalized growth [4]: 0.264 (active) | normalized growth (locus YJL128C, strain PBS2, stronger effect = lower value): 0.89 | normalized growth (locus YJL157C, strain FAR1, stronger effect = lower value): 0.37 (active) | normalized growth (locus YJR016C, strain ILV3, stronger effect = lower value): 0.874 (active) | normalized growth (locus YJR066W, strain TOR1 (second series), stronger effect = lower value): 0.275 (active) | normalized growth [5]: 0.268 (active) | normalized growth (locus YKL048C, strain ELM1, stronger effect = lower value): 0.45 (active) | normalized growth (locus YKL067W, strain YNK1, stronger effect = lower value): 0.508 (active) | normalized growth (locus YKL101W, strain HSL1, stronger effect = lower value): 0.434 (active) | normalized growth (locus YKL193C, strain SDS22, stronger effect = lower value): 0.886 (active) | normalized growth (locus YKL203C, strain TOR2, stronger effect = lower value): 0.291 (active) | normalized growth [6]: 0.324 (active) | normalized growth (locus YLR133W, strain CKI1, stronger effect = lower value): 0.44 (active) | normalized growth (locus YLR403W, strain SFP1, stronger effect = lower value): 0.265 (active) | normalized growth (locus YML070W, strain DAK1, stronger effect = lower value): 0.346 (active) | normalized growth (locus YMR001C, strain CDC5, stronger effect = lower value): 0.876 (active) | normalized growth (locus YMR205C, strain PFK2 (second series), stronger effect = lower value): 0.526 (active) | normalized growth (locus YMR277W, strain FCP1, stronger effect = lower value): 0.881 (active) | normalized growth (locus YNL006W, strain LST8, stronger effect = lower value): 0.887 (active) | normalized growth (locus YNL020C, strain ARK1, stronger effect = lower value): 0.432 (active) | normalized growth (locus YNL161W, strain CBK1, stronger effect = lower value): 0.871 (active) | normalized growth [7]: 0.298 (active) | normalized growth (locus YNL207W, strain RIO2, stronger effect = lower value): 0.88 (active) | normalized growth (locus YNL222W, strain SSU72, stronger effect = lower value): 0.891 (active) | normalized growth (locus YNL307C, strain MCK1 (second series), stronger effect = lower value): 0.293 (active) | normalized growth (locus YOL078W, strain AVO1, stronger effect = lower value): 0.868 (active) | normalized growth (locus YOL136C, strain PFK27, stronger effect = lower value): 0.301 (active) | normalized growth [8]: 0.423 (active) | normalized growth (locus YOR119C, strain RIO1, stronger effect = lower value): 0.317 (active) | normalized growth [9]: 0.366 (active) | normalized growth (locus YOR329C, strain SCD5, stronger effect = lower value): 0.872 (active) | normalized growth (locus YPL031C, strain PHO85, stronger effect = lower value): 0.309 (active) | normalized growth (locus YPL153C, strain RAD53, stronger effect = lower value): 0.387 (active) | normalized growth (locus YPL204W, strain HRR25, stronger effect = lower value): 0.294 (active) | normalized growth (locus YPL209C, strain IPL1, stronger effect = lower value): 0.877 (active) | normalized growth [10]: 0.292 (active) | normalized growth (locus YPR025C, strain CCL1, stronger effect = lower value): 0.875 (active) | normalized growth (locus YPR106W, strain ISR1, stronger effect = lower value): 0.893 | normalized growth (locus YPR111W, strain DBF20, stronger effect = lower value): 0.902 | normalized growth (strain NNK1, stronger effect = lower value): 0.89 | normalized growth (strain TSCII, stronger effect = lower value): 0.867 (active)

COc1cc2ccc(=O)oc2c(O)c1O
normalized growth (locus YBR021W, strain FUR4, stronger effect = lower value): 1.03 | normalized growth (locus YBR229C, strain ROT2, stronger effect = lower value): 0.957 | normalized growth (locus YCL029C, strain bik1, stronger effect = lower value): 1.01 | normalized growth (locus YDL035C, strain GPR1, stronger effect = lower value): 1.01 | normalized growth (locus YDL074C, strain BRE1, stronger effect = lower value): 1.05 | normalized growth [1]: 0.984 | normalized growth (locus YDL185W, strain tfp1, stronger effect = lower value): 0.983 | normalized growth (locus YDL192W, strain arf1, stronger effect = lower value): 1 | normalized growth (locus YDR101C, strain arx1, stronger effect = lower value): 1.01 | normalized growth (locus YDR162C, strain NBP2, stronger effect = lower value): 0.934 | normalized growth (locus YDR318W, strain mcm21, stronger effect = lower value): 0.992 | normalized growth (locus YDR388W, stronger effect = lower value): 1 | normalized growth (locus YDR502C, strain sam2, stronger effect = lower value): 0.986 | normalized growth (locus YEL061C, strain CIN8, stronger effect = lower value): 0.995 | normalized growth (locus YER110C, stronger effect = lower value): 0.995 | normalized growth (locus YER155C, strain BEM2, stronger effect = lower value): 1.03 | normalized growth (locus YER167W, strain BCK2, stronger effect = lower value): 1.01 | normalized growth (locus YGL078C, strain dbp3, stronger effect = lower value): 1.01 | normalized growth (locus YGL086W, strain mad1, stronger effect = lower value): 1.04 | normalized growth (locus YGL248W, strain PDE1, stronger effect = lower value): 0.979 | normalized growth (locus YGR078C, strain PAC10, stronger effect = lower value): 0.98 | normalized growth (locus YGR135W, strain pre9, stronger effect = lower value): 0.966 | normalized growth (locus YGR252W, strain gcn5, stronger effect = lower value): 0.959 | normalized growth [2]: 1.01 and 1.04 | normalized growth (locus YHR079C, strain IRE1 (second series), stronger effect = lower value): 0.996 | normalized growth [3]: 1.03 | normalized growth (locus YHR094C, strain hxt1, stronger effect = lower value): 0.987 | normalized growth (locus YHR129C, strain ARP1, stronger effect = lower value): 0.995 | normalized growth (locus YHR200W, strain rpn10, stronger effect = lower value): 0.988 | normalized growth (locus YIL066C, strain RNR3, stronger effect = lower value): 0.996 | normalized growth (locus YIL073C, strain SPO22, stronger effect = lower value): 0.997 | normalized growth (locus YIL125W, strain kgd1, stronger effect = lower value): 1 | normalized growth (locus YIR030C, strain dcg1, stronger effect = lower value): 1 | normalized growth [4]: 0.956 and 1.01 | normalized growth (locus YJL134W, strain LCB3, stronger effect = lower value): 1 | normalized growth (locus YJL168C, strain set2, stronger effect = lower value): 0.992 | normalized growth (locus YJL187C, strain SWE1 (second series), stronger effect = lower value): 0.991 | normalized growth (locus YJR043C, strain POL32, stronger effect = lower value): 1.01 | normalized growth [5]: 0.978 | normalized growth (locus YJR075W, strain HOC1, stronger effect = lower value): 1.01 | normalized growth (locus YKL009W, strain mrt4, stronger effect = lower value): 1.13 [resistant] (active) | normalized growth (locus YKL068W, stronger effect = lower value): 0.982 | normalized growth (locus YKL085W, strain MDH1 (second series), stronger effect = lower value): 1 | normalized growth (locus YKL085W, strain MDH1, stronger effect = lower value): 1 | normalized growth (locus YKR001C, strain vps1, stronger effect = lower value): 1 | normalized growth (locus YLR039C, strain RIC1, stronger effect = lower value): 1 | normalized growth (locus YLR058C, strain SHM2, stronger effect = lower value): 1 | normalized growth (locus YLR102C, strain apc9, stronger effect = lower value): 1 | normalized growth [6]: 0.984 | normalized growth (locus YLR262C, strain YPT6, stronger effect = lower value): 0.955 | normalized growth (locus YLR268W, strain sec22, stronger effect = lower value): 1.03 | normalized growth (locus YLR330W, strain CHS5, stronger effect = lower value): 1 | normalized growth (locus YLR342W, strain FKS1 (second series), stronger effect = lower value): 1.06 | normalized growth (locus YLR371W, strain rom2, stronger effect = lower value): 0.981 | normalized growth (locus YLR418C, strain cdc73, stronger effect = lower value): 0.971 | normalized growth (locus YML016C, strain PPZ1, stronger effect = lower value): 0.996 | normalized growth (locus YML032C, strain rad52, stronger effect = lower value): 1.01 | normalized growth (locus YML124C, strain tub3, stronger effect = lower value): 0.997 | normalized growth (locus YMR078C, strain ctf18, stronger effect = lower value): 0.991 | normalized growth (locus YMR223W, strain ubp8, stronger effect = lower value): 1.01 | normalized growth (locus YMR307W, strain GAS1, stronger effect = lower value): 1.05 | normalized growth (locus YNL067W, strain RPL9B, stronger effect = lower value): 0.983 | normalized growth (locus YNL128W, strain TEP1, stronger effect = lower value): 0.96 | normalized growth [7]: 0.976 | normalized growth (locus YNL233W, strain BNI4, stronger effect = lower value): 1 | normalized growth (locus YNL250W, strain rad50, stronger effect = lower value): 1 | normalized growth (locus YNL271C, strain bni1, stronger effect = lower value): 1 | normalized growth (locus YNL298W, strain CLA4, stronger effect = lower value): 0.997 | normalized growth (locus YNL307C, strain MCK1, stronger effect = lower value): 1.01 | normalized growth (locus YNL322C, strain KRE1, stronger effect = lower value): 0.99 | normalized growth (locus YNR052C, strain pop2, stronger effect = lower value): 0.993 | normalized growth (locus YOL006C, strain TOP1, stronger effect = lower value): 1.11 | normalized growth (locus YOL012C, strain htz1): 0.802 | normalized growth (locus YOL147C, strain pex11, stronger effect = lower value): 1.01 | normalized growth [8]: 0.988 | normalized growth (locus YOR069W, strain VPS5, stronger effect = lower value): 1.01 | normalized growth (locus YOR136W, strain idh2, stronger effect = lower value): 1.01 | normalized growth (locus YOR144C, strain elg1, stronger effect = lower value): 0.994 | normalized growth (locus YOR184W, strain ser1, stronger effect = lower value): 0.983 | normalized growth [9]: 1.01 | normalized growth (locus YOR316C, strain cot1, stronger effect = lower value): 0.997 | normalized growth [10]: 1.03 | normalized growth (locus YPR119W, strain clb2, stronger effect = lower value): 0.991 | normalized growth (locus YPR141C, strain kar3, stronger effect = lower value): 0.997 | normalized growth (locus YPR163C, strain tif3, stronger effect = lower value): 0.985 | normalized growth (locus YPR167C, strain met16, stronger effect = lower value): 0.994 | normalized growth (strain wtn01, stronger effect = lower value): 1.03
